The source of these data is PubChem BioAssay AID456 (Sanford-Burnham Center for Chemical Genomics, 2006).

Structures are written as SMILES. Out of some 10,000 compounds screened, about 25 (0.2%) were called active. The full list was thinned out, with actives kept by preference. Entries with a potency or affinity are not part of this list. A number with no mark means an inactive call.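 How the source made its calls: active means top tenth filtered wells with inhibition above zero that passed visual or statistical confirmation; inactive means the rest, including hits rejected on review.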

A short description of the test: inhibitors of TNFa-induced VCAM-1 surface display, imaging, high-content imaging, pooled HUVEC, TNFa stimulus (AID 456).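 On inhibition: VCAM-1 immunofluorescence minus red nonspecific channel after plate median normalization.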 The note with it: HUVEC TNFa-induced VCAM-1 surface expression, immunofluorescence imaging;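 compounds screened at 5 µM final in the well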.
`CC1(C(=O)NC2CCCCC2)CCC(=O)N1Cc1cccs1` (centres undefined): the inhibition (commonly the percentage by which the read-out fell short of the control) was “inactive”. `Cc1cc(-c2ccccc2)c(C#N)c(N)n1`: the inhibition entry is “inactive”. For `CS(=O)(=O)N1CCN(c2ccccc2NC(=O)c2ccc(-c3ccc(Cl)cc3Cl)o2)CC1`, the inhibition was 70.7% (active).

For the compound `C#CCN1C(=O)C(O)(CC(=O)c2cccc(OC)c2)c2ccccc21` (centres undefined), the inhibition result was “inactive”.

As to `Cc1ccnc2c(N3C(=O)C4C5C=CC(C5)C4(C)C3=O)cccc12` (centres undefined), the inhibition result is “inactive”. Consider `Cn1ccnc1SCC(=O)Nc1ccc2ccccc2c1`, for which the inhibition result was “inactive”.

For `CCOc1ccc(N(CC(=O)Nc2ccc(C)c(C)c2)S(=O)(=O)c2c(C)noc2C)cc1`, the inhibition entry was “inactive”.

Regarding `CCN1C(=O)c2cccc3c(NC(=O)c4ccc5c(c4)OCCO5)ccc1c23`, the inhibition result is “inactive”. Consider `COC(=O)c1cc(=O)n(Cc2ccc3c(c2)OCO3)c(=Nc2ccccc2)s1`, for which the inhibition was 96.4%.

For the compound `COc1ccccc1N1CC(C(=O)Nc2cccc(C(=O)O)c2)CC1=O` (centres undefined), the inhibition entry is “inactive”. On to `O=C(CN(c1ccccc1)S(=O)(=O)c1ccccc1)N1CCN(Cc2ccc3c(c2)OCO3)CC1`, for which the inhibition result is “inactive”. For `COc1ccc(CCNC(=O)C2CCN(Cc3nc(-c4cccc(Cl)c4)oc3C)CC2)cc1OC`, the inhibition was 76.3%. As for `O=c1[nH]c(NCc2ccccc2)nc2c1CCCC2`, the inhibition result is “inactive”. As for `Cc1cc(C)nc(SC2=CS(=O)(=O)c3ccccc32)n1`, the inhibition was 99.6%. Next, `CN(C)CCCN1c2ccccc2CCc2ccccc21`: “inactive”. In the case of `O=C(NCCN1CCOCC1)c1csc2c1CCCC2`, the inhibition result is “inactive”. In the case of `CSc1ncc(Cl)c(C(=O)Nc2ccc(S(=O)(=O)N3CCOCC3)cc2)n1`, the inhibition entry was “inactive”. Consider `Cc1cc(NC(=O)CSc2nnc(COc3cccc(C)c3C)n2Cc2ccco2)no1`, for which the inhibition result is “inactive”. Regarding `CCn1nnc(NC(=O)c2cc3ccccc3o2)n1`, the inhibition result was “inactive”. For `O=C(NCCN1CCOCC1)c1ccc2c(c1)N(Cc1ccccc1)C(=O)CS2`, the inhibition entry is “inactive”. In the case of `CCOc1ccc2cc(C#N)c(SCC(=O)N3CCOCC3)nc2c1`, the inhibition entry was “inactive”. The same measure for `CNC(=O)CSc1nnc(-c2cc(C)cc(C)c2)o1`: “inactive”; for `CCOC(=O)Nc1cc(OCC)c(NC(=O)C2CC2)cc1OCC`: “inactive”. Next, `c1cc(C(c2nnnn2C2CCCC2)N2CCOCC2)ccn1` (centres undefined): “inactive”; `CN(c1ccccc1)C(c1ccc(F)cc1)c1nnnn1CC1CCCO1` (centres undefined): “inactive”; `CCC1CCCCN1CCCNC(=O)CC1Oc2ccc(C)cc2NC1=O` (centres undefined): “inactive”. Turning to `Cc1occc1C(=O)N1CCN(Cc2ccccc2)CC1`, the inhibition result was “inactive”. For `Cn1c(-c2ccc(F)cc2)cnc1SCC(=O)Nc1ccccc1N1CCOCC1`, the inhibition entry was “inactive”.

Regarding `Cc1cc2ncn(C(=O)c3c(-c4ccccc4)noc3C)c2cc1C`, the inhibition result was “inactive”.

As for `CCOc1ccc2cc(C#N)c(SCC(=O)N3CCC(C)CC3)nc2c1`, the inhibition is 69.1% (active). Take `COc1ccc(Cl)c(NC(=O)NCCN2CCN(c3ccccc3)CC2)c1`: the inhibition entry is “inactive”. As for `CCOC(=O)N1CCC(N2C(=O)c3ccccc3C2Nc2cc(Cl)c(OC)cc2OC)CC1` (centres undefined), the inhibition is 72.7% (active). As to `O=C1c2oc3ccccc3c(=O)c2C(c2ccccn2)N1Cc1ccccc1` (centres undefined), the inhibition result was “inactive”. The same measure for `CCOC(=O)CSc1nc2ccccc2c(=O)n1CCN1CCOCC1`: “inactive”.

As for `O=C(CSc1nnc(-c2cccnc2)o1)Nc1ccccn1`, the inhibition result was “inactive”.

On to `O=C(CSc1nnc(-c2ccccc2)o1)N1CCN(c2ccccc2)CC1`, for which the inhibition entry was “inactive”. Next, `CCCN1C=CC(=C2C(=O)c3ccccc3C2=O)C=C1`: “inactive”; `COc1ccccc1N1CCN(C(=O)CSc2nc3ncnc(N)c3[nH]2)CC1`: “inactive”. The same measure for `CCOC(=O)N1CCN(CC(O)COc2ccccc2C(C)CC)CC1` (centres undefined): “inactive”; for `CC1(C)CC(CCNC(=O)c2ccco2)CC(C)(C)N1`: “inactive”; for `Cc1ccc(S(=O)(=O)N2CCCC(c3nnc4n3-c3ccccc3SC4)C2)cc1` (centres undefined): “inactive”. The same measure for `O=C(c1csc2ccccc12)N1CCCCCC1`: “inactive”; for `CCC(c1c(C)n(C)n(-c2ccccc2)c1=O)c1c(C)n(C)n(-c2ccccc2)c1=O`: “inactive”. In the case of `CCOc1ccc(C(c2nnnn2Cc2ccccc2)N2CCN(C(=O)c3ccco3)CC2)cc1` (centres undefined), the inhibition result was “inactive”.

Take `COc1ccc2cc3cc(C(=O)NCC4CCCO4)oc3nc2c1` (centres undefined): the inhibition entry was “inactive”.

For the compound `O=C(NCC1CCCO1)c1ccc(C(=O)NCC2CCCO2)cc1` (centres undefined), the inhibition entry was “inactive”. On to `CN(C)CCCN1c2ccccc2Sc2ccc(C(F)(F)F)cc21`, for which the inhibition entry is “inactive”. Regarding `Cc1nc2ccccn2c(=O)c1CCN1CCC(C(=O)c2ccc(F)cc2)CC1`, the inhibition result was “inactive”.

Turning to `CCOc1ccc(Nc2nc(Cc3nnc(SCC(N)=O)o3)cs2)cc1`, the inhibition entry was “inactive”. As to `Cc1cccc(-c2nnc(SCC#N)n2-c2cccc(Cl)c2)c1`, the inhibition entry is “inactive”. Take `C=CCn1c(SCC(=O)NCC2CCCO2)nnc1C1CCCCC1` (centres undefined): the inhibition entry was “inactive”. As to `Cn1c(=O)c2c(nc(SCCCC#N)n2Cc2ccccc2F)n(C)c1=O`, the inhibition entry is “inactive”. The same measure for `CCCC1(C(=O)OCC)NC(c2ccc(N(C)C)cc2)C2C(=O)N(c3ccccc3)C(=O)C21` (centres undefined): “inactive”; for `COc1ccc(NC(=O)c2cc(C(C)C)on2)c(OC)c1`: “inactive”; for `COc1ccc(S(=O)(=O)Cc2ccc(C(=O)N3CCN(Cc4ccccc4)CC3)o2)cc1`: “inactive”. As for `Cc1ccc2oc(=O)c3cnn(CC(=O)N4CCCCC4C)c3c2c1` (centres undefined), the inhibition entry is “inactive”.

Turning to `Cc1ccc(-c2[nH]nc3c2C(c2ccc(OC(=O)N4CCOCC4)cc2)C(C#N)=C(N)O3)cc1` (centres undefined), the inhibition entry was “inactive”. The same measure for `CCSc1oc(-c2cccs2)nc1S(=O)(=O)c1ccccc1`: “inactive”.

For the compound `CCOC(=O)c1cccc(NC(=O)CSc2nnc(-c3ccoc3C)n2CCOC)c1`, the inhibition result is “inactive”. `Cc1csc(NC(=O)CCCSc2nc3ccccc3s2)n1`: the inhibition entry is “inactive”. On to `c1ccc(OCCCn2nnc(-c3cccnc3)n2)cc1`, for which the inhibition entry is “inactive”.

Turning to `COc1ccc(Cn2c(N)c(C#N)c3nc4ccccc4nc32)cc1OC`, the inhibition entry is “inactive”. Next, `CCS(=O)(=O)c1nc2ccccc2n1Cc1ccccc1Cl`: “inactive”; `CC1(C)C(c2ccccc2)=NC(c2ccccc2)N1O` (centres undefined): “inactive”; `COc1ccc(Br)cc1C1N2CC3(C)CN1CC(C)(C2)C3=O` (centres undefined): “inactive”. With `CN(C)S(=O)(=O)c1ccc(C(=O)Nc2ccccc2C(=O)O)cc1`, the inhibition entry is “inactive”. Regarding `COC(=O)C1=C(C)n2nnnc2NC1c1ccc(Cl)cc1` (centres undefined), the inhibition entry was “inactive”. As to `COc1ccc2oc(C)c(C(=O)Cn3ccnc3)c2c1`, the inhibition entry is “inactive”.

Turning to `CCN(CC)C(=O)CSc1nnc([C@@H](N)Cc2ccccc2)o1`, the inhibition entry is “inactive”. The same measure for `O=C(/C=C1\NC2(CCCC2)Cc2ccccc21)N1CCOCC1`: “inactive”; for `COCCn1c(COc2ccc(Cl)cc2)nnc1SCC(N)=O`: “inactive”; for `N#CCCN(Cc1cccnc1)C(=O)Nc1ccc(Cl)c(Cl)c1`: “inactive”. As to `CN(C)c1ccc(NC(=O)CSCc2nc3c(nnn3Cc3ccc(F)cc3)c(=O)[nH]2)cc1`, the inhibition result is “inactive”.

As for `Cc1ccccc1-c1nc2ccccc2c(=O)n1C1CCS(=O)(=O)C1` (centres undefined), the inhibition result is “inactive”.
